# Screens (PubChem)
# SUMO Mot1 rescue: inhibitors of SUMOylation pathway: yeast Mot1-301 growth rescue. S. cerevisiae Mot1-301 growth rescue, ATP luminescence, 38.5C; percent above DMSO median, 100 means doubled. growth rescue, % at 18.8 µM. actives 1% (n = 320,000). AID 2716;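 active = every valid replicate shows activation above 250% relative to neutral control wells; inactive = the rest, any valid replicate at or below 250%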;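 also: OY570 slx delta 5 strain wells were the positive control but not used for scaling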
# FAS-TE inh: FAS thioesterase (human) inhibition; inhibition, % at 15 µM; P49327; recombinant FAS-TE, OMFH fluorogenic substrate, fluorescence endpoint; actives 0.67% (n = 360,000);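 active = compounds whose normalised, plate-corrected inhibition of enzyme fluorescence in the single-dose primary screen is 50% or more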;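 also: 0% = DMSO with enzyme and 100% = substrate without enzyme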
# Calb FLC: C. albicans growth modulation with fluconazole; actives 0.57% (n = 300,000); AID 1979; growth inhibition, % (no concentration beside the values); C. albicans CaCi-2 (fluconazole-resistant clinical isolate) + fluconazole, Alamar Blue growth, 48 h;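 active = growth inhibition above about 58% in most replicates, limit read from the data, passing the limit was not always enough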;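 also: all wells also contain fluconazole at 8 µg/ml as a sub-toxic cotreatment; 0% = median of DMSO wells and 100% = median of geldanamycin control wells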
# NadD inh: NadD (S. aureus) enzyme inhibition. inhibition, % at 20 µM. AID 602399. purified NadD enzyme, colorimetric absorbance read-out. actives 0.78% (n = 360,000); in the data active = inhibition above about 26%
# ATG4B inh: ATG4B (human) cysteine protease inhibition; ATG4B cleavage of LC3-PLA2, NBD-HPC fluorescence, 1 h; AID 504462; actives 0.51% (n = 340,000); Q9Y4P1; inhibition, % at 8.33 µM; in the data active = inhibition above about 40%
# FAS-TE inh conf: FAS thioesterase (human) inhibition, confirmation | recombinant FAS-TE, OMFH fluorogenic substrate, fluorescence | shares compounds with FAS-TE inh | inhibition, % at 15 µM | actives 45% (n = 2,300);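 active = compounds inhibiting the enzyme by at least 50% at 15 µM in any one of the replicates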;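 also: 0% = enzyme with DMSO only and 100% = wells lacking enzyme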
# Starred values were filed as active, the others as inactive; i = inactive; . = no result shown. An excerpt weighted towards active compounds, which were near 3.1% of everything screened.
SMILES,SUMO Mot1 rescue,FAS-TE inh,Calb FLC,NadD inh,ATG4B inh,FAS-TE inh conf
Cc1ccc(OC(=O)c2ccc3c(=O)n4c(nc3c2)CCC4)cc1,.,7,.,3,3,.
O=C1OCCN1C(=O)[C@H]1[C@H](c2ccccc2)C(c2ccc(F)cc2)=NN1c1ccc(Br)cc1,.,98*,.,14,4,18
CC[C@]12c3[nH]c4ccccc4c3CCN1C(=O)C(CC(=O)NCCC1=CCCCC1)C[C@@H]2C(=O)N1CCN(C(=O)c2ccco2)CC1 (stereo not given in full),-5,13,.,7,1,.
O=C(O)c1nn(CCOc2c(Cl)cccc2Cl)c(=O)c2ccccc12,-16,8,10,-2,9,.
O=C(COC(=O)c1cc([N+](=O)[O-])ccc1N1CCOCC1)Nc1c(Cl)cccc1Cl,-1,67*,1,-5,-7,75*
CCC(=O)Nc1ccc2c(c1)C(=O)N(C)C2=O,i,-5,1,0,2,.
CC#CCN1c2ccccc2[C@]23C[C@@H](C(=O)OC)N(C(=O)NCCBr)C2=NC(C(=O)OC)=C(C(=O)OC)[C@H]13,-6,64*,13,-1,-14,29
CCNC(=O)C1(C)CCCN(Cc2cccc3ccccc23)C1 (stereo not given),.,1,.,2,.,.
CN1C[C@H](C(=O)NC2(C)OC3(O)[C@@H]4CCCN4C(=O)[C@H](Cc4ccccc4)N3C2=O)CC2c3cccc4[nH]cc(c34)C[C@H]21 (stereo not given in full),5,59*,7,10,-18,73*
CN(C)c1ccc(CNC(=O)CC[C@H]2O[C@@H](n3cnc4c(NC(=O)c5ccccc5)ncnc43)[C@H](O)[C@@H]2O)cc1,.,-10,.,-4,.,.
COc1ccc(S(=O)(=O)Nc2ccc3c(c2)C(=O)N([C@H](C)CO)C[C@H](C)[C@@H](CN(C)C(=O)Nc2ccc(C(F)(F)F)cc2)OCCCC[C@H](C)O3)cc1,.,63*,.,1,.,23
O=C(CNC(=O)c1ccc2c(c1)OCO2)N/N=C/c1cccc([N+](=O)[O-])c1,-28,55*,.,-4,-5,30
O=C1/C(=C/c2ccccc2Cl)SC(=S)N1CCCC(=O)N(CCO)c1ccccc1,-12,56*,28,-5,13,40*
CC(C)c1cccc(-c2ccc3c(c2)S(=O)(=O)c2cccc(C(=O)O)c2C3=O)c1,9,1,.,1,-12,.
O=[N+]([O-])c1c(Nc2cccc(O)c2)cc(Cl)c2nonc12,130,78*,63,2,5,50*
Cc1cc(Cl)ccc1NC(=O)CCC(=O)N/N=C/c1cc([N+](=O)[O-])ccc1O,22,55*,-17,7,-11,70*
CC(C)C1C(=O)N(Cc2cn(CC3CCCCC3)nn2)CCS(=O)(=O)N1Cc1ccc(-c2ccccc2)cc1 (stereo not given),.,35,.,1,.,.
O=C(Nc1ccc(-c2nc3ccccc3[nH]2)cc1)c1ccco1,225,-3,-8,-8,-11,.
COc1cc(NC(=S)N2CCC(C(O)(c3ccccc3)c3ccccc3)CC2)cc(OC)c1,-22,53*,7,17,19,32
CC[C@H](C)[C@H]1O[C@]2(CC[C@@H]1C)C[C@@H]1C[C@@H](CC=C(C)[C@@H](O[C@H]3C[C@H](OC)[C@@H](O[C@H]4C[C@H](OC)[C@@H](O)[C@H](C)O4)[C@H](C)O3)[C@@H](C)C=CC=C3CO[C@@H]4[C@H](O)C(C)=C[C@@H](C(=O)O1)[C@]34O)O2,137,54*,.,-3,7,15
CN(C(=O)c1cccc(NC(=O)Cc2ccc(NC(=O)C3CCN(C(=O)CCc4ccccc4)CC3)cc2)c1)C1CCC1,.,-5,.,10,-1,.
O=C(CNC(=O)c1ccncc1)N/N=C/c1cccc([N+](=O)[O-])c1,i,4,-15,-3,-2,.
Cc1sc2nc(COC(=O)c3ccc(O)cc3)[nH]c(=O)c2c1C,-12,2,4,-1,-8,.
O=C(COc1ccc(Cl)cc1Cl)NN1C(=O)C2C3C=CC([C@@H]2C1=O)C31CC1 (stereo not given in full),-1,2,10,-2,-2,.
O=C(O)c1cccc(-n2cccc2/C=C2/NC(=O)N(c3cccc(Cl)c3)C2=O)c1,34,-3,7,2,5,.
CCOc1ccc(CN2CCN(Cc3cccn3-c3cccnc3)CC2CCO)cc1 (stereo not given),6,2,-11,-4,2,.
Cc1ccc(S(=O)(=O)/N=C(/Sc2ccccc2C(=O)O)c2ccccc2)cc1,342,16,-8,0,5,.
